Screens (PubChem BioAssay)
SMN2 splice up = qHTS Assay for Enhancers of SMN2 Splice Variant Expression. Potency, µM (series often up to 46.1 µM), hits mostly activators. HEK293 SMN2-luciferase splicing reporter, luminescence, 30-36 h. AID 1458, 2008. 2.8% of 210,000 active; further: nearly all actives have a fitted effect of over 55% in size
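qHTS luciferase splicing reporter: luminescence rises when SMN2 exon 7 is included in transfected HEK293 cells. Compound exposure lasted 30-36 h at 37C, with 4.5 mM final sodium butyrate as control, followed by a ONE-Glo read.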
ELG1 DNA repair = qHTS screen for small molecules that inhibit ELG1-dependent DNA repair in human embryonic kidney (HEK293T) cells expressing luciferase-tagged ELG1; HEK293T ELG1-luciferase reporter, luminescence, 16 h; DNA damage induced by 5-fluorouridine; Potency, µM (doses to about 46.1 µM), usual class: inhibitors; 2.3% of 330,000 active; AID 504467, 2011; further: nearly all actives have a fitted effect of over 55% in size
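5-Fluorouridine DNA damage + compound/DMSO, 2,000 cells/well, 16 h, 37 °C/5% CO2. ONE-Glo, 30 min RT, luminescence. Readout = decrease in reporter signal.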
NPC1 promoter act = qHTS Assay for NPC1 Promoter Activators; Huh7 NPC1 promoter luciferase reporter, 24 h; 2.4% of 320,000 active; Potency, µM (series often up to 9.22 µM), actives largely listed as activators; AID 485313, 2010; further: nearly all actives have a fitted effect of over 60% in size
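Readout is luciferase luminescence, reflecting NPC1 promoter activation in stably transfected Huh7 cells after 24 h compound exposure at 37 °C in reduced-serum medium with 10% FBS.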
Rab9 promoter act = qHTS Assay for Rab9 Promoter Activators | 2.8% of 320,000 active | Potency, µM (doses to about 9.22 µM), usual class: activators | Huh7 Rab9 promoter-luciferase reporter, luminescence, 24 h; further: nearly all actives have a fitted effect of over 60% in size
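Luminescence read-out: Huh7 cells stably expressing Rab9-luciferase, treated 24 h with compound at 37 °C, then lysed with luciferase reagent for 10 min at ambient before reading.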
ELG1 genotoxic = qHTS screen for small molecules that induce genotoxicity in human embryonic kidney (HEK293T) cells expressing luciferase-tagged ELG1; HEK293T ELG1-luciferase reporter, luminescence, 16 h; Potency, µM (titrated, usually from 46 µM), hits mostly activators; 1.3% of 330,000 active; AID 504466, 2011; further: nearly all actives have a fitted effect of over 60% in size
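ELG1-luciferase HEK293T cells, 2,000/well; compound pinned in; 16 hr, 37 °C, 5% CO2; ONE-Glo, 30 min RT; luminescence on CCD imager.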
FLuc counter = qHTS profiling assay for firefly luciferase inhibitor/activator using purifed enzyme and Km concentrations of substrates (counterscreen for miR-21 project); 6.9% of 360,000 active; Potency, µM (highest dose often 57.5 µM), usual class: inhibitors; purified FLuc, Km substrates, luminescence inhibition; AID 588342, 2011; further: nearly all actives have a fitted effect of over 55% in size
Target sequence (P08659 whole entry, looked up): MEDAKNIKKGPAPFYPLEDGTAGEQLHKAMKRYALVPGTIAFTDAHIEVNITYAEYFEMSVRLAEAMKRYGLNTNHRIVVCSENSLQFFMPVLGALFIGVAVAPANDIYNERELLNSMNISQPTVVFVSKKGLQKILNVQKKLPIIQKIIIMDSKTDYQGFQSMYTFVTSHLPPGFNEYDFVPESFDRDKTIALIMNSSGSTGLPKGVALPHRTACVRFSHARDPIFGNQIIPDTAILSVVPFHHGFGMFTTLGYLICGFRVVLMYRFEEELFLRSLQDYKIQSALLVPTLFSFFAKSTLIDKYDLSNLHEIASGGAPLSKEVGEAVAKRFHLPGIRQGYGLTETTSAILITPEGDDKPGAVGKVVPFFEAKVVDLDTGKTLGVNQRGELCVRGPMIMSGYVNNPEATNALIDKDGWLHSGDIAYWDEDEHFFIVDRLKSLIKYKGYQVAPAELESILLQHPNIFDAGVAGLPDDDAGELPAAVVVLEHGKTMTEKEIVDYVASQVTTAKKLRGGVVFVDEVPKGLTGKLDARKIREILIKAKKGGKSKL
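Purified P. pyralis luciferase (10nM final) with 10uM D-luciferin and 10uM ATP (Km levels) in 50mM Tris acetate pH 7.5, 10mM Mg acetate, 0.01% Tween-20, 0.05% BSA; qHTS 6-point titration, ~60 µM downward; luminescence read.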
ELG1 FLuc counter = qHTS screen for small molecules that inhibit ELG1-dependent DNA repair: Hit Confirmation in Cell-Based Luciferin Assay; shares compounds with ELG1 DNA repair; cell-free firefly luciferase luminescence counter-screen, ViewLux; Potency, µM (series often up to 46.1 µM), hits mostly inhibitors; 3% of 350 active
ELG1 Luc conf = HTS assay for small molecules that inhibit ELG1-dependent DNA repair in human embryonic kidney (HEK293T) cells expressing luciferase-tagged ELG1: Hit Confirmation. shares compounds with ELG1 DNA repair. HEK293T ELG1-luciferase levels, luminescence; cells co-treated with 5-fluorouridine. Potency, µM (titrated, usually from 46.1 µM), most hits filed as inhibitors. 68% of 670 active; further: nearly all actives have a fitted effect of over 55% in size
ELG1 MMS Luc = confirmation of human ELG1 repair inhibitors, MMS stimulated | Potency, µM (titrated, usually from 46.1 µM), most hits filed as inhibitors | AID 624249 | 53% of 670 active | HEK293T luciferase-tagged ELG1 level, MMS stimulated | shares compounds with ELG1 DNA repair; further: nearly all actives have a fitted effect of over 60% in size
ELG1 5-FU = qHTS screen for small molecules that inhibit ELG1-dependent DNA repair: Hit Confirmation with 5FU Viability; shares compounds with ELG1 DNA repair; cell viability with 5-FU, ELG1-dependent repair; Potency, µM (top dose mostly 46.1 µM), most hits filed as cytotoxic; 670 tested, under 10 active;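 further: ELG1-luc HEK293T cells cotreated with 5-fluorouridine at 10 µM final; viability measured 16 h after compound addition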
ELG1 MMS cell = qHTS screen for small molecules that inhibit ELG1-dependent DNA repair: Hit Confirmation with MMS Viability. shares compounds with ELG1 DNA repair. Cell viability with MMS, ELG1-dependent DNA repair. Potency, µM (top dose mostly 46.1 µM), hits mostly cytotoxic. 33% of 670 active. AID 624251, 2012;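 further: ELG1-luc HEK293T cells co-treated with 10 µM MMS; viability read 16 h after compound addition; nearly all actives have a fitted effect of over 60% in size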
ELG1 unstim viab = qHTS screen for small molecules that inhibit ELG1-dependent DNA repair: Hit Confirmation with Unstimulated Viability Assay; shares compounds with ELG1 DNA repair; cell viability counter-screen, unstimulated, luminescence; Potency, µM (series often up to 45.9 µM), usual class: cytotoxic; 8% of 900 active;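 further: compound exposure lasted 16 hours before reading; nearly all actives have a fitted effect of over 55% in size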
FLuc biochem = qHTS screen for small molecules that inhibit ELG1-dependent DNA repair: Hit Confirmation in Biochemical Luciferin Assay; Potency, µM (titrated, usually from 57.5 µM), actives largely listed as inhibitors; purified firefly luciferase, luminescence counter-screen; shares compounds with ELG1 DNA repair; 10% of 350 active
Each line names hits and unclear results; the compound was inactive in the other large screens (follow-up assays come after a bar, where shown). This is a sample that favours compounds with a hit; in the whole collection about 9.2% have one here. The call rests on the fitted dose curve; in most records, active means well fitted curve in the direction sought with a large enough effect; inconclusive means small, poorly fitted or top-dose-only effect, or another doubt; inactive means no such curve, though single readings can be large; an effect the other way counts as inactive or inconclusive.

CCOC(=O)c1cccc(NS(=O)(=O)c2ccc(NC(C)=O)cc2)c1	ELG1 DNA repair 4.6µM | ELG1 Luc conf 13µM | ELG1 MMS Luc 10µM | ELG1 5-FU inactive | ELG1 MMS cell 11µM | ELG1 unstim viab inconclusive
C=C1C(=O)O[C@@H]2C[C@@H](C)[C@@H]3C=CC(=O)[C@@]3(C)[C@@H](O)[C@H]12	ELG1 DNA repair 4.1µM (no result: ELG1 genotoxic) | ELG1 FLuc counter inconclusive | ELG1 Luc conf inconclusive | ELG1 MMS Luc 0.0045µM | ELG1 5-FU inconclusive | ELG1 MMS cell 0.0056µM | ELG1 unstim viab 2.8µM | FLuc biochem 7.3µM
CC(=O)c1c(C)n(C2CCCCC2)c2ccc(O)cc12	ELG1 DNA repair inconclusive | ELG1 Luc conf 1.3µM | ELG1 MMS Luc inconclusive | ELG1 5-FU inactive | ELG1 MMS cell inactive | ELG1 unstim viab inconclusive
CC(=O)OC[C@]12C[C@H](OC(=O)CC(C)C)C(C)=C[C@H]1O[C@H]1[C@H](O)[C@@H](OC(C)=O)[C@@]2(C)[C@]12CO2	none (no result: ELG1 DNA repair, NPC1 promoter act, Rab9 promoter act, ELG1 genotoxic, FLuc counter)
O=c1c(O)c(-c2ccc(O)c(O)c2)oc2c(O)c(O)cc(O)c12	none (no result: ELG1 DNA repair, NPC1 promoter act, Rab9 promoter act, ELG1 genotoxic, FLuc counter)
CCCCCC1C(=O)O[C@H](C)[C@@H](NC(=O)c2cccc(NC=O)c2O)C(=O)OC(C)C1OC(=O)CC(C)C (some centres undefined)	none (no result: ELG1 DNA repair, NPC1 promoter act, Rab9 promoter act, ELG1 genotoxic, FLuc counter) | ELG1 FLuc counter inactive | ELG1 Luc conf inactive | ELG1 MMS Luc 0.014µM | ELG1 5-FU inactive | ELG1 MMS cell 0.014µM | ELG1 unstim viab inconclusive | FLuc biochem inactive
